Screens deposited in PubChem BioAssay by Sanford-Burnham Center for Chemical Genomics.
Mac1 fbg inh = inhibitors of human CD11b/CD18 binding to fibrinogen; 93,000 tested, 0.54% active; inhibition, % at 10 µM; AID 1497; K562 CD11b/CD18 adhesion to fibrinogen, ATPlite luminescence; Mn2+ added to activate the integrin;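 active = primary inhibition of 50% or more at 10 µM, then 40% or more on retest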
CYP2C9 inh = blocks human cytochrome P450 2C9; P11712; CYP2C9 Supersomes, luciferin-H conversion, luminescence; inhibition, % at 5 µM; 96,000 tested, 20% active; AID 777;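 active = blocking of liver enzyme CYP2C9 beyond about 50% at 5 µM, limit read from the data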
Target sequence (P11712 whole entry, looked up): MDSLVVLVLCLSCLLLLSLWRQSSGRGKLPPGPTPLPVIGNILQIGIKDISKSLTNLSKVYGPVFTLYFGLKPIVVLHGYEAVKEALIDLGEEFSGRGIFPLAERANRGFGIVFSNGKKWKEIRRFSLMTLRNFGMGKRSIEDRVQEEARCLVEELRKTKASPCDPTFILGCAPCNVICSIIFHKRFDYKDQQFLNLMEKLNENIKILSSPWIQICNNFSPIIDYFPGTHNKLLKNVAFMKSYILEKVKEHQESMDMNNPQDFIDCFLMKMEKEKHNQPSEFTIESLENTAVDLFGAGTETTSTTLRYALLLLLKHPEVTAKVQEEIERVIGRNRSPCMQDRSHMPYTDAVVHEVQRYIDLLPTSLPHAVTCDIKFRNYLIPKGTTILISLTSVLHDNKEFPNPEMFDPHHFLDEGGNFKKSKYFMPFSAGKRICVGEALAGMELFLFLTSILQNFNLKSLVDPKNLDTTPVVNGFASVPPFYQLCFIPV
CYP2C9 activ = activators of human CYP2C9; recombinant CYP2C9, luciferin-H conversion, luminescence; active compounds read high; factor 1 = untreated enzyme, 0 = blocked; activation factor at 5 µM; 96,000 tested, 1.4% active; AID 1024;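 active = activation factor of 2 or more for CYP2C9 at a 5 µM dose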;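 also: 0 = sulfaphenazole-blocked wells and 1 = vehicle-only wells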
CYP2C19 act = cytochrome P450 2C19 (human) activation | P33261 | AID 1025 | activation factor at 5 µM | 96,000 tested, under 10 active | recombinant CYP2C19, luciferin-H EGE luminescence; active compounds read high; 0 = fully inhibited enzyme, 1 = untreated enzyme;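 active = activation factor of at least 2 at 5 µM in the primary screen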;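 also: 0 = wells with 2.5 mM tranylcypromine and 1 = vehicle-only wells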
CD11b adhes enh = CD11b/CD18-fibrinogen binding enhancement. AID 1499. P05107+P11215. K562 CD11b/CD18 adhesion to fibrinogen, ATPlite luminescence. activation, % at 10 µM. 93,000 tested, 0.07% active;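 active = 10 µM primary screen giving 50% or more activity, confirmed by 40% or more on retest at that dose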
CYP2C19 inhib = human CYP2C19 inhibition; 96,000 tested, 21% active; inhibition, % at 5 µM; CYP2C19 Supersomes, luciferin-H EGE luminescence, 30 min; P33261; AID 778;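 active = CYP2C19 inhibition above a set limit at 5 µM in the primary screen, cut at about 50% in these data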;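 also: plate controls were negative control wells for no effect and 2.5 mM tranylcypromine positive control for full effect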
An asterisk follows results filed as active; x = no result shown. Hits are enriched below; roughly 28% of the tested compounds scored in any of these assays.

SMILES | Mac1 fbg inh | CYP2C9 inh | CYP2C9 activ | CYP2C19 act | CD11b adhes enh | CYP2C19 inhib
CC1CN=C(N(Cc2ccccc2)C(=O)Nc2ccccc2)S1 (centres undefined) | -3 | 47 | 0.5 | 0.8 | 2 | 18
COC(=O)C1=C(N)Oc2cc(C)[nH]c(=O)c2C1c1ccncc1 (centres undefined) | -3 | 51* | 0.5 | 0.5 | -3 | 49
O=C(CS(=O)c1cccc(C(F)(F)F)c1)Nc1ccccc1Cl (centres undefined) | x | -231 | 3.3* | 0.5 | x | 55*
Cc1cc(C(=O)OCC(=O)Nc2ccc(F)cc2)c(C)o1 | 6 | -10 | 1.1 | 0.4 | 1 | 61*
Cn1c(SCC(=O)N2CCOCC2)nc(O)cc1=O | -8 | 5 | 0.9 | 1 | -4 | 0
Cc1cccc2cc(C#N)c(SCC(=O)N3CCC(C)CC3)nc12 | 23 | 59* | 0.4 | 0.6 | -1 | 35
CCn1c(C(=O)NCCCN2CCc3ccccc3C2)cc2sccc21 | -1 | 7 | 0.9 | 0.4 | -1 | 64*
Cc1cc(O)c(C(C)C)cc1N=C1CSC(=O)N1 | 10 | 38 | 0.6 | 1 | 3 | 3
COc1cccc(CNCCSc2nnnn2C)c1 | 12 | -11 | 1.1 | 0.3 | 0 | 71*
O=C(Nc1ncc2c(n1)-c1ccccc1OC2)c1ccc(Cl)cc1Cl | 4 | 0 | 1 | 0.8 | 8 | 22
COc1ccc2c(CC#N)c[nH]c2c1 | 0 | -10 | 1.1 | 0.8 | -2 | 20
COC(=O)c1sccc1NC(=O)CN(C)NS(=O)(=O)c1ccc(Cl)cc1 | x | 11 | 0.9 | 0.8 | x | 15
COc1ccccc1CNC(=O)c1cnc2ccccn2c1=O | 2 | -19 | 1.2 | 0.8 | 4 | 18
O=c1c2[nH]c3cccc(Cl)c3c2ncn1Cc1ccncc1 | -1 | 52* | 0.5 | 0.4 | -8 | 58*
Cn1c(=O)c2c(nc(NC3CCCCC3)n2CC(O)COc2ccccc2)n(C)c1=O (centres undefined) | -4 | 52* | 0.5 | 0.6 | -2 | 37
Cc1ccc(-n2cc3c(-c4cccc(Br)c4)nnc(C)c3n2)cc1 | 13 | 92* | 0.1 | 0.2 | 2 | 77*
O=C(CNc1ccccc1)Nc1ccc(F)cc1 | -5 | 24 | 0.8 | 0.4 | 7 | 56*
CCCNS(=O)(=O)c1ccc(CCC(=O)N2CCOCC2)cc1 | -9 | 11 | 0.9 | 1 | 7 | 2
CCn1nc(C(=O)OC(C(=O)c2c[nH]c3ccccc23)c2ccccc2)c2ccccc2c1=O (centres undefined) | 13 | 74* | 0.3 | 0.7 | 8 | 34
O=C(O)C1C2C=CC3(CN(Cc4ccccn4)C(=O)C13)O2 (centres undefined) | x | -27 | 1.3 | 1.3 | x | -30
COc1cccc(-n2nnnc2SCC(=O)Nc2cccc(C)n2)c1 | 2 | -64 | 1.6 | 0.7 | -4 | 25
CCC(C(=O)N1CCc2ccccc2C1)n1nc(C)n2c(cc3occc32)c1=O (centres undefined) | 6 | 69* | 0.3 | 0.3 | -7 | 68*
CCCCC1C(C#N)=C(C)NC2=C1C(=O)CC(C)(C)C2 (centres undefined) | 0 | 86* | 0.1 | 0.1 | -6 | 90*
Cn1c(Br)nc2c1c(=O)n(CC(O)COc1ccccc1)c(=O)n2C (centres undefined) | -1 | 11 | 0.9 | 0.1 | -1 | 86*
Cc1nnc(NC(=O)CCC(=O)NCc2ccco2)s1 | -18 | 1 | 1 | 0.9 | 0 | 6
SMILES | Mac1 fbg inh | CYP2C9 inh | CYP2C9 activ | CYP2C19 act | CD11b adhes enh | CYP2C19 inhib
Cc1ccc(N2CCN(C3=NC(=O)/C(=C\c4cn[nH]c4-c4ccccc4)S3)CC2)cc1 | 5 | x | x | x | 26 | x
CCOC(=O)c1sc(N)nc1C(C)C | -7 | 30 | 0.7 | 0.5 | 0 | 52*
O=C(Cc1cccs1)Nc1nc(-c2ccc(F)cc2F)cs1 | 65* | 56* | 0.4 | 0.8 | -6 | 18
CCC(CC)C(=O)c1c[nH]c(C(=O)NCCCN2CCOCC2)c1 | x | 13 | 0.9 | 1 | x | 4
CCOC(=O)c1cc(-c2ccc(/C=N\n3cnnc3)o2)ccc1Cl | 1 | 66* | 0.3 | 0.8 | -4 | 22
COc1ccnc(Oc2ccc(F)cc2)c1C(=O)N/C=N/OCc1ccc(F)cc1 | 1 | 28 | 0.7 | 0.4 | -2 | 64*
O=c1c2ccccc2c(/C=N/n2cnnc2)c(O)n1-c1ccccc1 | x | 61* | 0.4 | 0.9 | x | 6
N=c1ccccn1CC(O)COc1ccccc1 (centres undefined) | -15 | -7 | 1.1 | 1 | -2 | 4
Cc1ccc(-c2nnc(Nc3ccccc3)c3ccccc23)cc1S(=O)(=O)NCC1CCCO1 (centres undefined) | x | 64* | 0.4 | 0.4 | x | 56*
COc1ccc(NC(=O)CSc2nc(N)c(C#N)cc2C#N)cc1 | 12 | 41 | 0.6 | 1.1 | -5 | -6
CCc1ccc(C(=O)COc2ccc(NC(C)=O)cc2)cc1 | -28 | 77* | 0.2 | 0.1 | 0 | 88*
C/C(=N/NC(=O)C1CC1(c1ccccc1)c1ccccc1)c1cccs1 (centres undefined) | 15 | x | x | x | 0 | x
CCOC(=O)Cc1csc(NC(=O)COc2ccccc2OC)n1 | x | 26 | 0.7 | 0.8 | x | 22
O=C(Nc1ccc2cn[nH]c2c1)c1c(Cl)cccc1Cl | -6 | x | x | x | -1 | x
O=C(CCC(=O)OCC(=O)c1ccc(Br)cc1)Nc1ccc(Br)c2cccnc12 | 10 | -199 | 3* | 0.7 | -2 | 31
Cc1cc[n+]2c3c(cccc13)CCC2 | 23 | 5 | 1 | 1 | 0 | 5
Cc1cccc(C)c1NC(=S)NN(Cc1ccccc1)c1ccccc1 | 4 | 10 | 0.9 | 0.6 | 2 | 45
COC(=O)c1sc(S(=O)(=O)NCc2ccccc2)c(C(=O)OC)c1C | 1 | 60* | 0.4 | 0.2 | -1 | 83*
Cc1ccc(S(=O)(=O)c2c(N)n(/N=C/c3ccco3)c3nc4ccccc4nc23)cc1C | 1 | 51* | 0.5 | 0.8 | 11 | 23
